{"source": "PubChem BioAssay (Tox21)", "note": "Records with an inconclusive call do not appear. A call without a number means that no potency is given here. Calls of active or inactive are those of the source. The call rests on the fitted dose curve; in most records, active means well fitted cell-killing curve with a large enough effect in the repeat runs; inconclusive means weak or mixed curves, or effect the other way; inactive means no such curve, though single readings can be large or run the other way. Potency means the concentration at half of the fitted maximal effect."}
{"experiment": "qHTS assay to identify small molecule antagonists of the retinoid-related orphan receptor gamma (ROR-gamma) signaling pathway - cell viability counter screen (AID 1159520); further: nearly all actives have a fitted effect of over 50% in size", "settings": "Tet-on RORgamma CHO cells viability, ATP luminescence, 16 h; series mostly up to 92.4 µM", "text": "U.S. Tox21 Program National Center for Advancing Translational Sciences [NCATS] NIH Chemical Genomics Center [NCGC] U.S. Environmental Protection Agency [EPA] National Institutes of Environmental Health Sciences [NIEHS] National Toxicology Program [NTP] U.S. Food and Drug Administration [FDA] Tox21 Assay Overview: Nuclear steroid hormone receptors are involved in many biological processes including inflammatory responses, cell proliferation, and apoptosis. Environmental factors or compounds disrupting these nuclear receptor pathways and gene expression may promote susceptibility to immunotoxicants and autoimmune diseases. One important group of these expression factors are the retinoid-related orphan receptors. To assess compounds that may interfere with the retinoid-related orphan receptor gamma (ROR-gamma) transcription factor, a cell-based luciferase assay was used. The CHO cell-based assay utilizes a TET-inducible ROR expression factor and ROR response element-LUC reporter gene. Reporter gene activity was induced using Doxycycline Hyclate and measured after 16 hr incubation. Tet-on ROR gamma CHO cells were used to screen against the Tox21 10K compound library for cytotoxicity by measuring the viability of the cells based on the quantitation of the ATP.\nTox21 Assay Protocol Summary: Tet-on ROR gamma CHO cells were dispensed at 1,000 cells in 4 uL of culture medium per well into white wall/solid bottom 1536-well plates using a Multidrop Combi (Thermo Scientific, Waltham, MA) dispenser. Following incubation at 37 C and 5% CO2 for 4 hr, 23 nL of compounds dissolved in DMSO, positive controls or DMSO only were transferred by a Pintool station (Kalypsys, San Diego, CA) and after 2 hr incubation at 37 C, one ul of 1 uM (final concentration) of Doxycycline Hyclate was added to all the wells by using a Flying Reagent Dispenser (FRD) (Aurora Discovery, San Diego, CA). After 16 hr incubation at 37 C and 5% CO2, 5 uL of CellTiter-Glo reagent (Promega Corporation, Madison, WI) was added to each assay plate using FRD. After 30 min incubation at room temperature, luminescence was quantified on a ViewLux plate reader (Perkin Elmer, Waltham, MA)."}
{"smiles": "C/C(=C\\c1ccccc1)[N+](=O)[O-]", "Potency": "27.3 µM (active)"}
{"smiles": "Clc1ccc(C(OCCN2CCCCC2)c2ccccc2)cc1", "note": "(stereo not given)", "Potency": "inactive"}
{"smiles": "O=S(=O)(O)C(F)(F)C(F)(F)C(F)(F)C(F)(F)F", "Potency": "inactive"}
{"smiles": "O=C(NC(=O)c1c(F)cccc1F)Nc1ccc(OC(F)(F)C(F)OC(F)(F)F)c(Cl)c1", "note": "(stereo not given)", "Potency": "inactive"}
{"smiles": "Sc1ccccc1Cl", "Potency": "inactive"}
{"smiles": "COc1ccc(-c2ccccc2)cc1NNC(=O)OC(C)C", "Potency": "inactive"}
{"smiles": "CCC(Br)(CC)C(=O)NC(N)=O", "Potency": "inactive"}
{"smiles": "Clc1cc(C(Cl)(Cl)Cl)cnc1Cl", "Potency": "inactive"}
{"smiles": "ClCCCCBr", "Potency": "inactive"}
{"smiles": "CCCCN=C=O", "Potency": "inactive"}
{"smiles": "O=Cc1ccc(Cl)cc1Cl", "Potency": "inactive"}
{"smiles": "CCCN(CC1CC1)c1c([N+](=O)[O-])cc(C(F)(F)F)cc1[N+](=O)[O-]", "Potency": "inactive"}
{"smiles": "Cc1cc(=O)[nH]o1", "Potency": "inactive"}
{"smiles": "CC(C)(Cl)[N+](=O)[O-]", "Potency": "inactive"}
{"smiles": "C[C@@H]1CC[C@H]2[C@@H](C)C(=O)O[C@@H]3O[C@@]4(C)CC[C@@H]1[C@]32OO4", "Potency": "inactive"}
{"smiles": "CC1Sc2c(C(=O)O)c(=O)c3cc(F)c(N4CCNCC4)cc3n21", "note": "(stereo not given)", "Potency": "inactive"}
{"smiles": "CCOC(=O)CBr", "Potency": "inactive"}
{"smiles": "O=C(OC1CCCCC1)c1ccccc1C(=O)OC1CCCCC1", "Potency": "inactive"}
{"smiles": "O=C(NCc1cccnc1)Nc1ccc([N+](=O)[O-])cc1", "Potency": "inactive"}
{"smiles": "O=C(O)C(F)(F)C(F)(F)C(F)(F)C(F)(F)C(F)(F)C(F)(F)C(F)(F)C(F)(F)C(F)(F)C(F)(F)F", "Potency": "inactive"}
{"smiles": "O=[N+]([O-])C(Br)(CO)CO", "Potency": "43.3 µM (active)"}
{"smiles": "CC(Cl)C(C)Cl", "note": "(stereo not given)", "Potency": "inactive"}
{"smiles": "Nc1nc(=S)[nH][nH]1", "Potency": "inactive"}
{"smiles": "C=C(C#N)CCC#N", "Potency": "inactive"}
{"smiles": "CCOS(C)(=O)=O", "Potency": "inactive"}
{"smiles": "COC(N)=O", "Potency": "inactive"}
{"smiles": "Cn1cc[n+](C)c1", "note": "(tested in a mixture with another compound)", "Potency": "inactive"}
{"smiles": "O=[N+]([O-])c1ccc(F)c([N+](=O)[O-])c1", "Potency": "38.9 µM (active)"}
{"smiles": "NNC(=O)c1cccnc1", "Potency": "inactive"}
{"smiles": "COCC(C)N(C(=O)CCl)c1c(C)csc1C", "note": "(stereo not given)", "Potency": "inactive"}
{"smiles": "CCOP(=O)(OCC)SCCSCC", "Potency": "inactive"}
{"smiles": "Cc1c(F)c(F)c(COC(=O)C2C(/C=C(\\Cl)C(F)(F)F)C2(C)C)c(F)c1F", "note": "(stereo not given)", "Potency": "inactive"}
{"smiles": "CS/C(C)=N/OC(=O)N(C)SN(C)C(=O)O/N=C(\\C)SC", "Potency": "43.3 µM (active)"}
{"smiles": "II", "Potency": "30.6 µM (active)"}
{"smiles": "Cc1ccc2ccccc2c1", "Potency": "inactive"}
{"smiles": "COCCOCCO", "Potency": "inactive"}
{"smiles": "IC(I)=C(I)I", "Potency": "3.86 µM (active)"}
{"smiles": "CCOC(=O)COc1cc(-c2nn(C)c(OC(F)F)c2Cl)c(F)cc1Cl", "Potency": "inactive"}
{"smiles": "O=C(O)c1ccccc1C(=O)Nc1cccc2ccccc12", "Potency": "inactive"}
{"smiles": "O=NN1CCNCC1", "Potency": "inactive"}
